A selection: hits, their analogues and other compounds. The true share with any hit is near 4.3%.
rCAG binder: binders of r(CAG) RNA repeats, primary screen, biochemical, fluorescence; r(CAG) RNA repeat, TO-PRO-1 dye displacement fluorescence; inhibition, % at 3 µM; hit rate 1.3% among 370,000;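 active = inhibition above the plate cutoff, the mean of all test compounds on that plate plus 3 SD, cut at about 35% in these data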;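 note: higher means more dye released from RNA so lower well fluorescence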
GRIN3A LBD mod: binders of NR3A ligand-binding domain, primary screen, biophysical, differential scanning fluorimetry, uHTS | Glutamate receptor ionotropic, NMDA 3A (GRIN3A) ligand-binding domain | hit rate 2.5% among 340,000 | Tm shift relative to glycine control, % at 25 µM | NR3A LBD differential scanning fluorimetry, Tm shift; 0% = protein alone, 100% = glycine-bound protein;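 active = melting temperature shift of at least 10% of the positive control shift, at one fixed dose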
NadD block: inhibitors of S. aureus NadD, primary screen, biochemical, colorimetric, uHTS; Nicotinate-nucleotide adenylyltransferase NadD (Staphylococcus aureus N315); purified NadD enzyme, colorimetric absorbance read-out; inhibition, % at 20 µM; hit rate 0.78% among 360,000; AID 602399, 2012; in the data active = inhibition above about 26%
FAS-TE inh: FAS thioesterase domain inhibitors, primary screen, biochemical, fluorescence intensity, uHTS; Fatty acid synthase (Homo sapiens), P49327; recombinant FAS-TE, OMFH fluorogenic substrate, fluorescence endpoint; inhibition, % at 15 µM; hit rate 0.67% among 360,000; AID 602261, 2012;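 active = compounds whose normalised, plate-corrected inhibition of enzyme fluorescence in the single-dose primary screen is 50% or more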
Target sequence (P49327 whole entry, looked up, the tested form may be a part): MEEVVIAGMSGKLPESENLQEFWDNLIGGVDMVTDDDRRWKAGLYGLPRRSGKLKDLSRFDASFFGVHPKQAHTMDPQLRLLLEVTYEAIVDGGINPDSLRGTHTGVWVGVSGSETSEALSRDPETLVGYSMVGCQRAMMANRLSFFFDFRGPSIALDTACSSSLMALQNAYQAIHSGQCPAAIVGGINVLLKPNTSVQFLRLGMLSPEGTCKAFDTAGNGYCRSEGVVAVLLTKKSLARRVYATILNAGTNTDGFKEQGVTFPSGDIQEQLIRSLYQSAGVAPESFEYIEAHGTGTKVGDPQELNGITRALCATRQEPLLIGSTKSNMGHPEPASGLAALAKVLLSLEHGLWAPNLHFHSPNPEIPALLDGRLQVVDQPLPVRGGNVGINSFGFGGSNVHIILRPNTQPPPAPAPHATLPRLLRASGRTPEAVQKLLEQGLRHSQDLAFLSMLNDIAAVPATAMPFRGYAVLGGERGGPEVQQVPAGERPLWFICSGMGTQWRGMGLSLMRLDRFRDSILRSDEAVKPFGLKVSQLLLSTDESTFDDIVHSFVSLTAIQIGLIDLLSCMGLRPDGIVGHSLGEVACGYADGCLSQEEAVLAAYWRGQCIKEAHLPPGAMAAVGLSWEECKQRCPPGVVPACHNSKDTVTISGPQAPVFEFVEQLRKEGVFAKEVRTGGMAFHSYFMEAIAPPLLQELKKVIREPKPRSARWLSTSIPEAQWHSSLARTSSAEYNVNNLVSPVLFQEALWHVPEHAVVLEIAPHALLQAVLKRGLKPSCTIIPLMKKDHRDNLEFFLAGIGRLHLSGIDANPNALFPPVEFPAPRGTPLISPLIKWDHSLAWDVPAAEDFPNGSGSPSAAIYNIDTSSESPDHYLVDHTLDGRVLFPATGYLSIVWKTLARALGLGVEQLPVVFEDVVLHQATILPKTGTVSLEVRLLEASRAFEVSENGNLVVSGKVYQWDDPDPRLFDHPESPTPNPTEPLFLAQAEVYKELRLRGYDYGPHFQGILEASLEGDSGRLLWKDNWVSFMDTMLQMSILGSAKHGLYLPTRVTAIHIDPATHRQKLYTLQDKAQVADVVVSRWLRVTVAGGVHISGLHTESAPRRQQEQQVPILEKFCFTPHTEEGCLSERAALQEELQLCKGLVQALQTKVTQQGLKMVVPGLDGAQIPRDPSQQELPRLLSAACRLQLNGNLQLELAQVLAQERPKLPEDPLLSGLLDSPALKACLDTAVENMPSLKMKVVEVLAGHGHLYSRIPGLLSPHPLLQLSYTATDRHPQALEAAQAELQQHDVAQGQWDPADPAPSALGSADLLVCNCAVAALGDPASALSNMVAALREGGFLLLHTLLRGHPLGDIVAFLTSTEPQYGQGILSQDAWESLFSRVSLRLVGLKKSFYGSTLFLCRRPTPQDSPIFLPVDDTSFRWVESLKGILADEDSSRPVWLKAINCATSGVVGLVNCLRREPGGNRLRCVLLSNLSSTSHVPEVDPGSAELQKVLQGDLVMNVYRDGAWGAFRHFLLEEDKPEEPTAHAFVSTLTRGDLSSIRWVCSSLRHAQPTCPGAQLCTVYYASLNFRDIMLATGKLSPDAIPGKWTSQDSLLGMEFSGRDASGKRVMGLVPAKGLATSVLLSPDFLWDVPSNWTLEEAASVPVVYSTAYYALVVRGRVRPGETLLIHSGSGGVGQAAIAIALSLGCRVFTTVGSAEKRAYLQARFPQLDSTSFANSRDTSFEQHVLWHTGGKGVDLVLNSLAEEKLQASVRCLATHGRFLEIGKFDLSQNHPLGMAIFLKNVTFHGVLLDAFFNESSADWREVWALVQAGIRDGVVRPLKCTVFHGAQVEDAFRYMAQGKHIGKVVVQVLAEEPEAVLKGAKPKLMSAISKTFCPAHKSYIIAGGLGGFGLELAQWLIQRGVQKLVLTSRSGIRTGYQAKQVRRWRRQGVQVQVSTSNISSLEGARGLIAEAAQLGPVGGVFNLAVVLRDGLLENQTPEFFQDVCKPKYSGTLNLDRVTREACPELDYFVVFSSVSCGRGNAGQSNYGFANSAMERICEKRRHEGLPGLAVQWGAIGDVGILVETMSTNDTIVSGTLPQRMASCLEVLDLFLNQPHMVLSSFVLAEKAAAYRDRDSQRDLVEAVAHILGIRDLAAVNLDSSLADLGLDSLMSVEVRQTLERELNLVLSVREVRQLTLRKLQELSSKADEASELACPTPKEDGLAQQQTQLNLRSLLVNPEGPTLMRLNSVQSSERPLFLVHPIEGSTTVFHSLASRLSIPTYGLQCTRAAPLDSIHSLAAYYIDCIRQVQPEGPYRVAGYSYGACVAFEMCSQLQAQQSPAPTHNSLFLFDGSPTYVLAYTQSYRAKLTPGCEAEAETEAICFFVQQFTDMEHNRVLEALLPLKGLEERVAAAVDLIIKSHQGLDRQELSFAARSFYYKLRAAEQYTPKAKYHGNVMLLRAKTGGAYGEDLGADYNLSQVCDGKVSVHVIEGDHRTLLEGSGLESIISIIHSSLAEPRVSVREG
Numbers stand for hits; - = inactive; . = no result shown.

SMILES	rCAG binder	GRIN3A LBD mod	NadD block	FAS-TE inh
CC[C@@]1(c2ccc(C)cc2)C(=O)N(C(=O)OC(C)C)N1C(=O)OC(C)C	-	.	.	.
Cc1c(C(=O)Nc2ccc(F)cc2)oc2ccc(S(=O)(=O)N3CCC4(CC3)OCCO4)cc12	-	-	-	-
Cc1nc2cc(C(=O)N3CCN(C(=O)C(C)(C)C)CC3)ccc2n1C1CCCC1	-	.	.	.
O=C(N=C1N(Cc2ccccc2)[C@@H](Cc2ccccc2)[C@]2(C=C3CCCCC3n3c(=O)n(-c4ccccc4)c(=O)n32)N1C(=O)OCc1ccccc1)c1ccccc1 (stereo partly specified)	-	.	.	.
COc1ccc(NC(=O)CC2(CC(=O)N3CCOCC3)CCCC2)cc1Cl	-	-	-	-
COc1cc(C=Nn2c(-c3cc(C)[nH]n3)n[nH]c2=S)cc(Br)c1O	-	.	.	.
O=[N+]([O-])c1ccc(NC(=S)NCc2ccc(F)cc2)cc1	-	-	-	-
COc1ccc(NC(=O)c2cccc3ccccc23)cc1	-	22	-	-
Cc1cccc(C(=O)Nc2ccccc2SCC(=O)Nc2ccc(C)c(Cl)c2)c1	-	15	-	-
COc1ccccc1NS(=O)(=O)c1cc(NC(=O)c2ccc(Cl)nc2)ccc1N1CCCC1	.	-	-	-
CCOc1cccc(C(=O)NC(=S)Nc2cccc(NC(=O)c3ccccc3Cl)c2)c1	-	16	-	-
Cc1nc(Nc2ccc(S(N)(=O)=O)cc2)sc1-c1ccccc1	-	16	-	-
CC(C)(C)c1ccc(NC(=O)Nc2ccc(F)cc2)cc1	-	14.4	-	-
CCCCCC1CC(CC(=O)NC(=S)Nc2ccc([N+](=O)[O-])cc2)C(=O)O1 (stereo unspecified)	-	15	-	-
O=C(CCc1ccccc1)NC(NC(=S)Nc1ccc(Br)cc1)C(Cl)(Cl)Cl (stereo unspecified)	-	14	-	-
CCCCOCCCNC(=O)C[C@H]1C[C@@]2(C(=O)OC)C(=C[C@H](C(C)C)O[C@@H]2C2CC2)N(Cc2ccccc2)C1=O	-	.	.	.
COC(=O)c1ccc(NC(=O)Nc2ccc(F)cc2)cc1	-	18.2	-	-
COC(=O)[C@H](C)NC(=O)C(Cc1ccc2c(c1)OCO2)NC(C)=O (stereo partly specified)	-	.	.	.
CCOc1ccc(Cl)cc1-c1cc(C(=O)Nc2cc(OC)ccc2OC)[nH]n1	.	.	-	-
Cc1cc([N+](=O)[O-])ccc1Nc1nc2ccccc2n2cnnc12	-	37.2	-	-
COC(=O)[C@]12C[C@H](CC(=O)NCc3ccc(OC)c(OC)c3)C(=O)N(CCc3ccc(OC)c(OC)c3)C1=C[C@H](C(C)C)O[C@@H]2C1CC1	-	.	.	.
Cc1ccc(C(=O)OCC(=O)NCc2ccco2)cc1	-	10.2	-	-
COc1cccc(NC(=O)CSc2nc3c([nH]c4ccccc43)c(=O)n2C)c1	-	37.9	-	-
Cc1ccccc1CN(C)CC(=O)Nc1ccccc1-c1ccccc1	-	22.5	-	-
O=S1(=O)N[C@@H](Cc2ccccc2)COc2cc(N3CCOCC3)ccc21	-	.	.	.
SMILES	rCAG binder	GRIN3A LBD mod	NadD block	FAS-TE inh
CCOc1ccc(Br)cc1C(=O)Nc1ccc(C(=O)NCC(C)C)cc1	-	13.3	-	-
CCCCC(=O)Nc1ccc(C(=O)Nc2ccc(S(=O)(=O)N3CCCC3)cc2)cc1	-	31	-	-
O=C(Cc1ccccc1)NC(CSSCC(NC(=O)Cc1ccccc1)C(=O)O)C(=O)O (stereo unspecified)	-	36	-	-
Cc1ccc(C(=O)Nc2ccc(C(=O)N/N=C/c3ccc(C)o3)cc2)cc1	-	15	-	-
COc1ccc(-c2csc(NC(=S)NC(=O)c3ccc(S(=O)(=O)N(C)C)cc3)n2)cc1OC	-	-	-	-
COC(=O)C1CN(Cc2cn(Cc3ccccc3)nn2)CCS(=O)(=O)N1Cc1ccccc1 (stereo unspecified)	-	.	.	.
Cc1cc(C(=O)OC(C(=O)Nc2cccc(C(F)(F)F)c2)c2ccccc2)c(C)o1 (stereo unspecified)	-	13	-	-
CCCCOc1cccc(C(=O)NC(=S)Nc2cccc(C(F)(F)F)c2)c1	-	12	-	-
COc1ccc(CCNc2nc(-c3sc(N)nc3C)cs2)cc1OC	-	-	30	-
CC(C)=NN/C(N)=N/C(=S)Nc1ccc(C)cc1	-	13	-	-
CCOc1cc(C2Nc3cccc4cccc(c34)N2)ccc1O	.	-	30	-
CCOc1cccc(C(=O)NC(=S)Nc2ccccc2)c1	-	-	-	-
CCCc1cc(=O)[nH]c2nnc(SCC(=O)Nc3nccs3)n12	-	-	-	-
CCOC(=O)c1nn(-c2ccc(Cl)cc2)c2nnc(Cc3ccccc3)c(=O)n12	-	10.2	-	-
COc1ccc(-c2ccc(C)cc2)cc1[C@H]1[C@H]2C=CC[C@@H](C)[C@@H]2C(=O)N1Cc1ccccc1	-	-	-	-
COc1cccc(CC(=O)N(Cc2ccccc2)c2ccccc2C(=O)Nc2cc(OC)ccc2OC)c1	-	.	.	.
N#CCC[C@H]1CC[C@]2(CCCN(C(=O)c3ccc4ccccc4n3)C2)O1	-	.	.	.
COCCNC(=S)N(C)[C@H]1C[C@H]2c3[nH]c4c(-c5cccc(C)c5)cccc4c3CCN2C[C@H]1[C@H](C)O	-	.	.	.
Cc1ccc(/C=C2\SC(=S)N(/N=C/c3cc([N+](=O)[O-])ccc3O)C2=O)o1	.	-	36.8	-
COc1ccc(C2CC(=O)C(c3cccc(OC)c3)=CN2Cc2ccccc2)cc1 (stereo unspecified)	-	.	.	.
N#Cc1c(NC(=O)Cn2nc(C(F)(F)F)c3c2CCCC3)sc2c1CCC2	-	-	-	-
Cc1cc2nc(/C=C/c3cccnc3)[nH]c2cc1C	-	-	-	-
N/C(=N\OC(=O)c1cccc2ccccc12)c1ccc(Br)cc1	-	26	-	-
COc1cccc(C(=O)N[C@@H](CC(C)C)C(=O)N2CCC[C@H]2C(=O)NCc2ccccc2)c1	-	.	.	.
CN(C)c1ccc(/C=C(/C#N)C(=O)Nc2nc3c(s2)CCN(Cc2ccccc2)C3)cc1	-	-	57.1	-
SMILES	rCAG binder	GRIN3A LBD mod	NadD block	FAS-TE inh
Cc1ccc(C(=O)/C=C/c2cn(CN3CCN(C)CC3)c3ccccc23)cc1	-	38	-	-
COc1ccccc1NC(=O)Nc1nc(CC(=O)Nc2ccc(OC)c(OC)c2)cs1	-	17	-	-
COC(=O)[C@]12C[C@H](CC(=O)NCCC(C)C)C(=O)N(Cc3ccco3)C1=C[C@H](COCc1ccccc1)O[C@@H]2C	-	.	.	.
COc1cccc(CN(C)C(=O)/C=C/c2ccc(S(=O)(=O)N3CCCCCC3)cc2)c1	-	24.4	-	-
CC(=O)Nc1ccc(C(=O)NN2C(=O)c3ccccc3C2=O)cc1	-	-	-	-
CCn1c(COc2ccc(C)cc2)nnc1SCC(=O)Nc1ccc(Oc2ccccc2)cc1	-	.	.	.
O=C(CSc1nc2ccccc2n1Cc1ccccc1Cl)N/N=C\c1cccc(Oc2ccccc2)c1	-	.	.	.
COC(=O)[C@]12C[C@H](CC(=O)N3CCSCC3)C(=O)N(CCC3=CCCCC3)C1=C[C@H](C(C)C)O[C@@H]2C1CC1	-	.	.	.
Cc1cc(OC[C@@H](O)CN2CCC(C(O)(c3ccccc3)c3ccccc3)CC2)ccc1Br	-	.	.	.
Cc1ccc2nc(NC(=O)CCNS(=O)(=O)c3ccc(Br)s3)sc2c1	.	11	-	-
CCN=C1NC(c2ccccc2C(F)(F)F)C(C(=O)OC)=C(C)N1Cc1ccc(C(F)(F)F)cc1 (stereo unspecified)	-	.	.	.
O=C(COc1ccccc1)N1CCc2ccccc21	-	-	-	-
CC(C)(C)c1ccc(S(=O)(=O)N2CCCC2C(=O)N2CCc3ccccc3C2)cc1 (stereo unspecified)	-	.	.	.
c1ccc(-c2csc(-c3ccncc3)n2)cc1	-	-	-	-

Bioassay records: PubChem, several laboratories
